Data published in PubChem BioAssay AID652154 (Broad Institute, 2013).
Screen size: about 360,000 compounds; about 4,200 (1.2%) were called active.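 Rule for the calls: active = mean replicate inhibition at least 60% with every replicate also reaching 60%; inconclusive = only one of the two criteria is met; inactive = mean below 60% and not all replicates reaching 60%.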 Shown is part of a subset that was picked to be rich in actives.

Assay: PAX8 transcriptional activity inhibition in RMG-I – RMG-I cells, luciferase, single concentration, primary screen (AID 652154);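 note: luciferase light reporting Pax8 driven TPO promoter activity; plate controls were median of neutral control wells for no effect and mitoxantrone controls for full effect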
Conditions: RMG-I TPO-luciferase reporter, SteadyGlo, 24 h; at 12.6 µM; stronger effect = higher value

inhibition, inactive:
C[C@H]1CN([C@@H](C)CO)C(=O)Cc2cc(NC(=O)NC3CCCCC3)ccc2O[C@H]1CN(C)S(=O)(=O)c1cccs1 11.1%
CC(C)NC(=O)Nc1ccc2c(c1)C(=O)N([C@@H](C)CO)C[C@@H](C)[C@H](CN(C)C(=O)Cc1ccccc1)OCCCC[C@H](C)O2 4.73%
C[C@@H]1CN([C@H](C)CO)C(=O)c2cccc(NC(=O)Nc3ccccc3)c2O[C@@H]1CN(C)C(=O)NC1CCCCC1 9.31%
CN1CCCCN2[C@@H](CO)[C@@H](c3ccc(C4=CCCC4)cc3)[C@@H]2C1 -5.77%
COc1ccc(-c2cc(C(=O)NCCCN3CCCC3=O)c3ccccc3n2)cc1OC 2.26%
COc1ccc(-c2cc(C(=O)N(C)Cc3ccc(OC)c(OC)c3OC)c3ccccc3n2)cc1OC 27.1%
Cc1ccccc1S(=O)(=O)NCC[C@@H]1CC[C@H](NC(=O)C2CCC2)[C@@H](CO)O1 6.58%
CN(C)CC(=O)Nc1ccc2c(c1)[C@H]1C[C@@H](CC(=O)NCc3ccccn3)O[C@@H](CO)[C@H]1O2 -17.3%
CC(=O)Nc1ccc2c(c1)C(=O)N(C)[C@@H]1CC[C@@H](CC(=O)NCC3CCCCC3)O[C@@H]1CO2 -4.32%
O=C(O)c1cc(S(=O)(=O)N(Cc2ccccc2)c2cccc(C(F)(F)F)c2)ccc1Cl -20%
C[C@@H]1CN([C@H](C)CO)C(=O)c2cc(NC(=O)CCCN(C)C)ccc2O[C@@H](C)CCCCO[C@H]1CN(C)CC1CCCCC1 -3.49%
Cc1ccc(S(=O)(=O)Nc2ccc3c(c2)C(=O)N([C@H](C)CO)C[C@H](C)[C@@H](CN(C)Cc2ccccc2)OCCCC[C@H](C)O3)cc1 -7.59%
CN(C)C(=O)c1ccc(-c2ccc(C3[C@@H]4CN(C(=O)Nc5ccccc5)C[C@H]3N4)cc2)cc1 (some centres undefined) 5.13%
C[C@@H]1CCCCO[C@@H](CN(C)Cc2ccc(C(=O)O)cc2)[C@H](C)CN([C@@H](C)CO)C(=O)c2cc(NC(=O)Nc3ccc(C(F)(F)F)cc3)ccc2O1 -16.9%
COc1ccc(C[C@@H]2CCc3cnnn3COC[C@H](c3ccccc3)NC2=O)cc1 1.19%
CC1CCCCC1NC(=O)COc1ccc(C#N)cc1 (centres undefined) -9.56%
COc1ccccc1-c1ccc([C@H]2[C@H](CO)N(C(=O)C3CC3)C23CN(C(C)=O)C3)cc1 1.61%
COc1cccc(-c2cnc3c(c2)C(=O)N([C@@H](C)CO)C[C@@H](C)[C@@H](CN(C)Cc2ccc(C(=O)O)cc2)O3)c1 -16.9%
C/C=C/c1ccccc1[C@@H]1[C@@H](CO)N(S(=O)(=O)c2cccc(F)c2)[C@H]1C#N -12.9%
O=C(O)C(=Cc1ccc([N+](=O)[O-])cc1)CCc1ccccc1 8.95%
O=c1[nH]c2cccnc2n(CCNc2ncc(C(F)(F)F)cc2Cl)c1=O -4.25%
C[C@H](CO)N1C[C@H](C)[C@@H](CN(C)S(=O)(=O)c2ccc([N+](=O)[O-])cc2)OCc2ccccc2-c2c(n(C)c3ccccc23)C1=O 16.1%
S=c1[nH]nc(-c2cccs2)n1/N=C/c1cn(-c2ccccc2)nc1-c1ccc(Cl)cc1 3.55%
C[C@H]1CN([C@@H](C)CO)S(=O)(=O)c2ccc(C#CC3CCCC3)cc2O[C@H]1CN(C)C(=O)Cc1ccncc1 32.9%
COc1ccccc1NC(=O)N1CCCCN2[C@H](C1)[C@H](c1ccc(-c3ccccc3)cc1)[C@@H]2CO -14.1%
COc1ccccc1NC(=O)N1CC(=O)N2[C@H](CO)[C@H](c3ccc(C#Cc4ccccc4)cc3)[C@H]2C1 -18.8%
Cc1noc(C)c1NC(=O)Nc1ccc2c(c1)C(=O)N([C@@H](C)CO)C[C@@H](C)[C@@H](CN(C)CC1CCCCC1)O2 -11.2%
C[C@H]1CN([C@@H](C)CO)S(=O)(=O)c2ccc(C3=CCCC3)cc2O[C@H]1CN(C)C(=O)Cc1ccncc1 1.78%
CC(/C=N/NC(=O)c1cc(-c2ccc3ccccc3c2)n[nH]1)=C\c1ccco1 -6.24%
CC1CCN(c2nc3c(c(=O)[nH]c(=O)n3C)n2CCCc2ccccc2)CC1 -19.2%
COc1cccc(-c2ccc([C@@H]3[C@@H](CO)N(C(=O)c4ccccn4)[C@H]3C#N)cc2)c1 -77.2%
C[C@@H]1CCCCO[C@@H](CN(C)C(=O)Nc2ccc(C(F)(F)F)cc2)[C@H](C)CN([C@H](C)CO)C(=O)c2cc(NC(=O)c3ccccc3)ccc2O1 -6.62%
O=C(Cn1cnc2ccccc2c1=O)NNC(=O)c1ccccc1F 0.953%
COc1cc2c(cc1OC)CN(C(=O)c1cc(S(=O)(=O)N3CCCCC3)ccc1Cl)CC2 -3.73%
COc1cccc(CN(C)C[C@H]2OCc3ccccc3-c3c(n(C)c4ccccc34)C(=O)N([C@@H](C)CO)C[C@@H]2C)c1 11%
Cc1ccc(NC(=O)O/N=C/c2cccc([N+](=O)[O-])c2)cc1 -64.7%
Cc1ccc(S(=O)(=O)Nc2ccc3c(c2)C(=O)N([C@H](C)CO)C[C@@H](C)[C@H](CN(C)C(=O)Nc2ccc(C(F)(F)F)cc2)OCCCC[C@H](C)O3)cc1 54.1%
COc1cc(/C=N/Nc2ccc(C)cc2)cc(Br)c1O -15%
COCC(=O)Nc1ccc2c(c1)C(=O)N(C)C[C@@H](OC)[C@@H](C)CN(C(=O)c1ccccc1)[C@@H](C)CO2 -10.2%
C[C@@H]1CN([C@H](C)CO)C(=O)c2cccc(NS(=O)(=O)c3ccccc3)c2O[C@@H]1CN(C)Cc1ccc(C(=O)O)cc1 14.1%
C[C@H](CO)N1C[C@H](C)[C@H](CN(C)Cc2ccc(Oc3ccccc3)cc2)Oc2c(NC(=O)CCCCCC(=O)Nc3ccccc3N)cccc2C1=O 9.67%
C[C@@H]1CN([C@@H](C)CO)C(=O)c2cc(NC(=O)NC3CCCCC3)ccc2O[C@@H](C)CCCCO[C@H]1CN(C)Cc1ccccc1 -10.1%
COc1ccc(S(=O)(=O)N2CCCCN3[C@H](C2)[C@H](c2ccc(C#CCC(C)C)cc2)[C@@H]3CO)cc1 18.7%
COc1ccc(NC(=O)Nc2ccc3c(c2)C(=O)N([C@H](C)CO)C[C@H](C)[C@H](CN(C)S(=O)(=O)c2ccc(Cl)cc2)OCCCC[C@H](C)O3)cc1 26.6%
Cc1ccc(C(=O)N2CCN(S(=O)(=O)N3CCOCC3)CC2)cc1 -3.97%
C[C@H](O)C#Cc1ccc2c(c1)O[C@H](CN(C)C)[C@@H](C)CN([C@H](C)CO)S2(=O)=O -9.29%
CC(=O)NC[C@H]1[C@H](c2ccc(C3=CCCCC3)cc2)[C@@H](CO)N1C(=O)NC(C)C -0.865%

inhibition, active:
COc1cccc(/C=N/Nc2cc(C)nc(-c3ccccc3O)n2)c1O 90.5%
CC(=O)N1CCOc2ccc(S(=O)(=O)N3CCN(c4cccc(C(F)(F)F)c4)CC3)cc21 92.2%
COc1ccc2nc3n(c(=O)c2c1)-c1ccc(Cl)cc1C(=O)NC3Cc1ccccc1 (centres undefined) 82.6%
COc1cccc(S(=O)(=O)N2CCCCN3[C@H](C2)[C@H](c2ccc(C#CC(C)C)cc2)[C@@H]3CO)c1 69.8%
O=C(NCc1nnnn1-c1ccc(Cl)cc1)c1ccc([N+](=O)[O-])o1 77.5%
Cc1oc2c(c1C(=O)N1CCOCC1)C(=O)c1ccccc1C2=O 83.3%
C[C@H]1CCCCO[C@@H](CN(C)C(=O)Nc2cccc3ccccc23)[C@@H](C)CN([C@@H](C)CO)C(=O)c2cc(NS(=O)(=O)c3ccc(Cl)cc3)ccc2O1 71.8%
C[C@@H]1CN([C@H](C)CO)C(=O)c2cc(NS(=O)(=O)c3ccccc3)ccc2O[C@@H](C)CCCCO[C@H]1CN(C)S(=O)(=O)c1ccc(Cl)cc1 73.3%
CCN1CCN(CCNC(=O)c2ccc(/C=C3/Sc4ccccc4N(Cc4cccc(C)c4)C3=O)cc2)CC1 84.9%
Cc1ccc(S(=O)(=O)CCC(=O)Nc2nnc(CC(C)C)s2)cc1 82.8%
Cc1ccc(C)c(N2CCN(C(=O)CCCCCn3c(=S)[nH]c4ccc(N5CCOCC5)cc4c3=O)CC2)c1 95%
OC[C@@H]1CN(Cc2ccc(-c3ccccc3)cc2)C[C@H](n2cnc3c(NC4CCCC4)ncnc32)O1 64.7%
